Experimental findings from PubChem BioAssay are described below.

SMILES strings stand for the structures. Values without a mark were called inactive. The source made the active and inactive calls.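 How the source made its calls: active means thallium flux through the channel raised or lowered by more than 3 SD from vehicle-only wells, actives on both sides; inactive means the rest.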

What all share (test): BK channel mutant inhibitors and activators – cell-based, U2OS BacMam, thallium flux, beta subunits, selectivity assay, profiling panel (AID 1259406);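 further: initial slope of Thallos dye fluorescence rise after thallium is added; log ratio against the mean of 0.3% DMSO vehicle wells on the same plate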
One experiment relates to F380Y. The following applies: U2OS BacMam BK variants, at 30 µM.
The subject of a further experiment is F380Y/beta1. The following applies: U2OS BacMam BK variants, at 30 µM.
A further experiment relates to F380Y/beta2Delta. As to conditions: U2OS BacMam BK variants, at 30 µM.
A further experiment deals with F380Y/beta4. As to conditions: U2OS BacMam BK variants, at 30 µM.
Experiment [1] concerns the target Calcium-activated potassium channel subunit alpha-1 (Homo sapiens) + Leucine-rich repeat-containing protein 26 (Homo sapiens) (UniProt Q12791+Q2I0M4). As to conditions: U2OS BacMam BK variants, F380Y/Slo1WT/gamma1, at 30 µM.
Another experiment relates to R275C. The following applies: U2OS BacMam BK variants, at 30 µM.
Another experiment deals with R275C/beta1. As to conditions: U2OS BacMam BK variants, at 30 µM.
A further experiment relates to R275C/beta2Delta. The following applies: U2OS BacMam BK variants, at 30 µM.
The test system of a further experiment is R275C/beta4. The following applies: U2OS BacMam BK variants, at 30 µM.
The subject of the next experiment is R275C/Slo1WT/beta2. The following applies: U2OS BacMam BK variants, at 30 µM.

Sequence of Calcium-activated potassium channel subunit alpha-1 (Homo sapiens) + Leucine-rich repeat-containing protein 26 (Homo sapiens) (Q2I0M4 whole entry, looked up, one chain of several): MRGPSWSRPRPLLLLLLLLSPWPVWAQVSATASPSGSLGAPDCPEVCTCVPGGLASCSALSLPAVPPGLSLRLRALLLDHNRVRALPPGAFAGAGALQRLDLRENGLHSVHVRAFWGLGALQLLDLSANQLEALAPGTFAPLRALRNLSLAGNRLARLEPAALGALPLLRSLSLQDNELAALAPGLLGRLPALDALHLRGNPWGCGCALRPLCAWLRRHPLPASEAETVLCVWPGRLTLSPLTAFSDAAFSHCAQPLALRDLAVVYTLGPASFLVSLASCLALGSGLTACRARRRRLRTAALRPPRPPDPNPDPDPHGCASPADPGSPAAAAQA

For `O=C(Nc1ccc(F)cc1)N1CCN(Cc2ccccc2)CC1`, the log fold change Tl+ flux in the experiment on F380Y is 0.0438; in the experiment with F380Y/beta1, 0.00516; in the experiment on F380Y/beta2Delta, 0.00491; in the experiment with F380Y/beta4 it was 0.032; in experiment [1], 0.0285; in the experiment on R275C, 0.0233. The log fold change Tl+ flux in the experiment with R275C/beta1 was 0.0689; with R275C/beta2Delta, -0.00966; with R275C/beta4 it was 0.0882 (active); in the experiment with R275C/Slo1WT/beta2, 0.000608.

With `Cc1cc(C)n2nc(Sc3ncccc3[N+](=O)[O-])nc2n1`, the log fold change Tl+ flux with F380Y was 0.0293; with F380Y/beta1 it was -0.0122; in the experiment with F380Y/beta2Delta, -0.0308; with F380Y/beta4, 0.00857; in experiment [1] it was 0.0468; in the experiment with R275C, 0.0175. Also, the log fold change Tl+ flux with R275C/beta1 was -0.025; with R275C/beta2Delta, -0.00322; with R275C/beta4, 0.00925; in the experiment on R275C/Slo1WT/beta2 it was 0.0318.

Consider `CC(C)C1COC(c2cccc(C3=NC(C(C)C)CO3)n2)=N1` (stereo not given), for which the log fold change Tl+ flux in the experiment with F380Y is -0.0154; in the experiment on F380Y/beta1 it was 0.0433; with F380Y/beta2Delta, 0.00332; in the experiment with F380Y/beta4, 0.0308; in [1], 0.0138; in the experiment on R275C it was -0.00894. The log fold change Tl+ flux was 0.00883 in the experiment on R275C/beta1, -0.00732 in the experiment with R275C/beta2Delta, -0.00827 in the experiment on R275C/beta4 and 0.043 in the experiment with R275C/Slo1WT/beta2.

For `O=C(Nc1ccc(OC(F)(F)F)cc1)Nc1cc(C(F)(F)F)ccc1N1CCOCC1`, the log fold change Tl+ flux in the experiment on F380Y was 0.0283; in the experiment on F380Y/beta1, -0.00979; with F380Y/beta2Delta it was 0.0491; in the experiment on F380Y/beta4, -0.00808; in experiment [1], 0.0378; in the experiment on R275C it was 0.022. Further, the log fold change Tl+ flux in the experiment with R275C/beta1 was 0.0354; with R275C/beta2Delta it was -0.0143; in the experiment with R275C/beta4 it was -0.0232; in the experiment on R275C/Slo1WT/beta2, -0.0238.

Consider `CC(=O)Nc1ccc(S(=O)(=O)C[N+](=O)[O-])cc1`, for which the log fold change Tl+ flux in the experiment on F380Y was -0.0207; in the experiment with F380Y/beta1 it was -0.00968; in the experiment with F380Y/beta2Delta, 0.0255; in the experiment on F380Y/beta4, -0.00689; in experiment [1] it was 0.00333; in the experiment on R275C it was -0.0177. The log fold change Tl+ flux in the experiment with R275C/beta1 is -0.00122; in the experiment on R275C/beta2Delta, 0.0327; in the experiment on R275C/beta4, -0.0178; in the experiment on R275C/Slo1WT/beta2, -0.0147.

For `Cc1onc(-c2c(Cl)cccc2Cl)c1C(=O)NOC(=O)c1cccs1`, the log fold change Tl+ flux with F380Y was 0.00334; in the experiment on F380Y/beta1, 0.0153; with F380Y/beta2Delta, 0.0189; in the experiment on F380Y/beta4 it was 0.0829; in experiment [1] it was -0.0657; in the experiment on R275C it was -0.0156. In addition, the log fold change Tl+ flux in the experiment on R275C/beta1 was 0.0266; with R275C/beta2Delta, 0.0291; in the experiment with R275C/beta4 it was 0.0618; in the experiment on R275C/Slo1WT/beta2 it was -0.0647.

Regarding `CCCCCc1c(C)nc(-c2ccccn2)[nH]c1=O`, the log fold change Tl+ flux in the experiment on F380Y is -0.0547; in the experiment on F380Y/beta1, -0.0236; with F380Y/beta2Delta, -0.0415; with F380Y/beta4, -0.0388; in experiment [1], -0.0142; with R275C, 0.00744. The log fold change Tl+ flux is 0.00404 in the experiment with R275C/beta1, 0.0392 in the experiment on R275C/beta2Delta, 0.0188 in the experiment with R275C/beta4 and -0.0181 in the experiment with R275C/Slo1WT/beta2.

For `CCC(=NOc1ccc(C(F)(F)F)cn1)c1ccc(-c2ccccc2F)cc1`, the log fold change Tl+ flux in the experiment with F380Y is 0.147 (active); in the experiment with F380Y/beta1, -0.0225; with F380Y/beta2Delta, 0.0209; with F380Y/beta4 it was -0.0257; in experiment [1], -0.0559; in the experiment on R275C, -0.0194. Further, the log fold change Tl+ flux with R275C/beta1 is 0.00871; in the experiment with R275C/beta2Delta, 0.0154; in the experiment on R275C/beta4 it was 0.0265; in the experiment with R275C/Slo1WT/beta2, -0.0112.

As for `CCOC(=O)c1cnn(C(=O)c2ccc(-n3c(C)ccc3C)cc2)c1N`, the log fold change Tl+ flux was -0.0269 in the experiment on F380Y; -0.0106 in the experiment with F380Y/beta1; -0.0157 in the experiment on F380Y/beta2Delta; -0.067 in the experiment on F380Y/beta4; 0.00537 in [1]; -0.0135 with R275C. The log fold change Tl+ flux with R275C/beta1 was -0.0219; in the experiment with R275C/beta2Delta, 0.0233; with R275C/beta4 it was -0.00435; with R275C/Slo1WT/beta2 it was 0.0525.

As for `Clc1ccc(-n2nnnc2-c2cccnc2)c(Cl)c1`, the log fold change Tl+ flux with F380Y was 0.0135; in the experiment with F380Y/beta1, -0.0393; with F380Y/beta2Delta it was -0.0638; in the experiment with F380Y/beta4, 0.0275; in experiment [1] it was 0.00547; with R275C it was 0.00315. In addition, the log fold change Tl+ flux was 0.0215 in the experiment with R275C/beta1, -0.00811 in the experiment on R275C/beta2Delta, 0.00931 in the experiment on R275C/beta4 and 0.0349 in the experiment with R275C/Slo1WT/beta2.

Turning to `O=[N+]([O-])c1cnc(Sc2nccc(-c3cccnc3)n2)s1`, the log fold change Tl+ flux is -0.00331 in the experiment on F380Y; 0.0246 with F380Y/beta1; -0.0191 in the experiment with F380Y/beta2Delta; 0.00729 in the experiment on F380Y/beta4; -0.074 in experiment [1]; 0.0275 in the experiment on R275C. Moreover, the log fold change Tl+ flux was 0.026 in the experiment with R275C/beta1, -0.0186 in the experiment with R275C/beta2Delta, 0.0146 in the experiment on R275C/beta4 and -0.0189 in the experiment with R275C/Slo1WT/beta2.

As to `CC1(C)CCc2cc(C=NNC(=O)c3cccc(Cl)c3Cl)ccc2O1`, the log fold change Tl+ flux is -0.00742 with F380Y; 0.0223 with F380Y/beta1; -0.00817 with F380Y/beta2Delta; 0.0599 in the experiment on F380Y/beta4; 0.0181 in experiment [1]; -0.00408 in the experiment with R275C. Besides, the log fold change Tl+ flux in the experiment on R275C/beta1 is 0.0163; in the experiment with R275C/beta2Delta, -0.000312; with R275C/beta4 it was -0.0646; in the experiment on R275C/Slo1WT/beta2 it was 0.00986.

As for `CC(C)(C)c1ccc(Oc2ccc(NC(=O)Nc3cccs3)cn2)cc1`, the log fold change Tl+ flux in the experiment with F380Y was -0.105 (active); in the experiment on F380Y/beta1, 0.131 (active); in the experiment on F380Y/beta2Delta, -0.0118; with F380Y/beta4 it was 0.0598; in experiment [1], 0.0627; in the experiment with R275C it was 0.0691. Besides, the log fold change Tl+ flux with R275C/beta1 is 0.0982; in the experiment on R275C/beta2Delta, 0.0026; in the experiment with R275C/beta4, 0.026; in the experiment on R275C/Slo1WT/beta2 it was -0.00521.
